Source: PubChem BioAssay
proKLK7 act = activators of human kallikrein-7 zymogen; 370,000 compounds, 0.9% hits; P49862; AID 652039; activation, % at 7 µM; purified proKLK7, EDANS-DABCYL substrate fluorescence; 100% is mature enzyme control, 0% vehicle;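 active = activation above the mean of all tested compounds plus 3 SD, computed per campaign excluding outliers beyond control limits, cut at about 13% in these data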
ADAM17 inh = inhibits human ADAM17 | P78536 | recombinant ADAM17, EDANS/DABCYL FRET peptide cleavage | inhibition, % at 6.95 µM | 370,000 compounds, 0.83% hits;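 active = inhibition above the mean of compounds lying between control limits plus 3 SD, set per campaign, cut at about 8.5% in these data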
PLCb3 inh = PLC-beta3 (human) inhibition, primary screen | Q01970 | AID 720704 | Purified PLC-beta3, fluorogenic substrate, fluorescence | 370,000 compounds, 0.18% hits | inhibition, % at 12.2 µM
PLCg1 inh = inhibitors of human phospholipase C gamma1; P19174; purified PLC-gamma1, fluorogenic substrate, fluorescence; inhibition, % at 12.2 µM; 370,000 compounds, 0.84% hits; AID 720700; in the data active = inhibition above about 9.5%
Target sequence (P19174 whole entry, looked up): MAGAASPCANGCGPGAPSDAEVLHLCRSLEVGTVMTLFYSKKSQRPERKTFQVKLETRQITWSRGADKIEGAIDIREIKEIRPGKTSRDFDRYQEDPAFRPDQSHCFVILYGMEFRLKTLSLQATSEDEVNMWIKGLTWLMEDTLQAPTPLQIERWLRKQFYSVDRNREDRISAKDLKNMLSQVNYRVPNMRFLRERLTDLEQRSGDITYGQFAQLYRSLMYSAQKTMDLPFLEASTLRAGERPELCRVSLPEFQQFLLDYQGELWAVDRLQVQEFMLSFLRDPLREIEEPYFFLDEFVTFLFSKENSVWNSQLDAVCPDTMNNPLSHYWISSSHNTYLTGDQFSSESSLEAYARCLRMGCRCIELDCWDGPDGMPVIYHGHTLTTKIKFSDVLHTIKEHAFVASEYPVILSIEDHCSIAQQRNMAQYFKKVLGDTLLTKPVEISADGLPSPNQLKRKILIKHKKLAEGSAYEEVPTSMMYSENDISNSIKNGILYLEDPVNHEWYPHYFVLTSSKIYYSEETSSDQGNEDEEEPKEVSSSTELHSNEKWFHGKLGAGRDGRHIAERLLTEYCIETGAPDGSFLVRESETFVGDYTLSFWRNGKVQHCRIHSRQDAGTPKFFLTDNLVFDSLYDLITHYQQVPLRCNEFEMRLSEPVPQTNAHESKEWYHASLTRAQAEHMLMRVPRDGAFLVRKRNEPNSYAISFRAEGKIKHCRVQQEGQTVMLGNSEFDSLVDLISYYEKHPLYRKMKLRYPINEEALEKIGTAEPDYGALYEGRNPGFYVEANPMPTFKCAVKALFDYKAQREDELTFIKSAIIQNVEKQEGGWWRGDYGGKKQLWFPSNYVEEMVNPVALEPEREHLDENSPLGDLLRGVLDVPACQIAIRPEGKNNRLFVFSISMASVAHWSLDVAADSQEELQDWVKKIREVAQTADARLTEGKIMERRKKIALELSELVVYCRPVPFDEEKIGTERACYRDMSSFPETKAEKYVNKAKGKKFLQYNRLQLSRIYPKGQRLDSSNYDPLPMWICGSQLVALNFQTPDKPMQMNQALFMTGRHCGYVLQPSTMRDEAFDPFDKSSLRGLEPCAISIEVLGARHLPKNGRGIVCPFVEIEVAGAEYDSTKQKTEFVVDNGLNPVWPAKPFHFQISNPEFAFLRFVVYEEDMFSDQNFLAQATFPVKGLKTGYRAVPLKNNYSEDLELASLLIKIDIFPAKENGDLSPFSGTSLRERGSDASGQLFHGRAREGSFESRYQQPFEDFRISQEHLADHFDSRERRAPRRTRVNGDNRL
ADAM10 inh = inhibits human ADAM10. O14672. inhibition, % at 7 µM. 370,000 compounds, 0.62% hits. recombinant ADAM10, EDANS/DABCYL FRET peptide cleavage, 3 h;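 active = inhibition above a per-campaign cutoff equal to the mean of compounds falling between control-based bounds plus 3 SD, cut at about 20% in these data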
ADAM10 counter = ADAM10 inhibition, counter-screen for ADAM17 exosite hits | recombinant ADAM10, EDANS/DABCYL FRET peptide cleavage, 3 h | 2,900 compounds, 47% hits | AID 743256 | inhibition, % at 6.95 µM | shares compounds with ADAM17 inh;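 active = mean inhibition over the triplicate runs exceeds the activity threshold set in the earlier primary screen, cut at about 20% in these data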
ADAM17 confirm = confirmation of inhibitors of human ADAM17; 2,900 compounds, 65% hits; inhibition, % at 6.95 µM; recombinant ADAM17, EDANS/DABCYL QFRET peptide cleavage; shares compounds with ADAM17 inh;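 active = mean inhibition across replicates above the hit cutoff set in the primary screen, cut at about 8.5% in these data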
PLCg1 ctr = PLC-gamma1 inhibition, counter-screen for PLC-beta3 hits. shares compounds with PLCg1 inh. purified PLC-gamma1, fluorogenic substrate, fluorescence. inhibition, % at 12.3 µM. 3,300 compounds, 3.1% hits. AID 743258; in the data active = inhibition above about 9.5%
PLCb3 confirm = confirmation of human PLC-beta3 inhibitors; AID 743261; shares compounds with PLCg1 inh; inhibition, % at 12.3 µM; purified PLC-beta3, fluorogenic substrate fluorescence; 3,300 compounds, 1% hits
Numbers stand for hits; – = inactive; · = no result given. Compounds with a hit are over-represented: about 2.9% of the library has one in this group of screens. Cut-off read from the data, not from the text of the source, unless noted: active = inhibition above about 11%; inactive = the rest.

SMILES	proKLK7 act	ADAM17 inh	PLCb3 inh	PLCg1 inh	ADAM10 inh	ADAM10 counter	ADAM17 confirm	PLCg1 ctr	PLCb3 confirm
CCN(C(=O)c1cc2c(=O)n3ccccc3nc2s1)C1CCCCC1	–	–	–	–	–	·	·	·	·
O=C(C[C@H]1C[C@@H]2c3cc(NS(=O)(=O)c4ccccc4)ccc3O[C@@H]2[C@H](CO)O1)N1CCOCC1	–	–	–	–	–	·	·	·	·
CC(=O)CC[C@H]1CC[C@]2(CCCN(S(=O)(=O)C3CCCCC3)C2)O1	–	–	–	–	–	·	·	·	·
O=C(NCCOCC(F)(F)C(F)F)c1cc(F)c(F)cc1Cl	–	8.7	–	15.1	–	–	–	–	–
O=C(Cc1cccs1)Nc1nc(-c2ccc(F)cc2F)cs1	–	14.1	–	12.6	–	–	10.7	–	–
Cc1cc(F)cc(-c2cc(C(=O)NCc3cccc(Cl)c3)[nH]n2)c1	–	9.1	–	10.2	–	–	–	–	–
COCC(=O)N1C[C@H](C)[C@H](OC)CN(C)C(=O)c2cc(NC(=O)Nc3cccc(F)c3)ccc2OC[C@@H]1C	–	–	–	–	–	·	·	·	·
Cc1cc(C)nc(NC(=O)C(c2ccccc2)c2ccccc2)c1	–	–	–	–	–	·	·	·	·
O=[N+]([O-])c1cccc(-c2c(-c3ccccc3)ncc3ccc(F)cc23)c1	–	10.7	11.3	–	–	–	–	–	–
C=CCC[C@@H](Cc1ccc(F)cc1)C(=O)OC[C@@H]1CCCN1C(=O)[C@@H](CC=C)CC(=O)N[C@@H](CO)Cc1ccccc1	–	9.1	–	10.8	–	–	9.3	–	–
C=CCCC(=O)N1CCCC(Cc2cccc(Cl)c2)(C(=O)OCC)C1 (stereo not drawn)	–	9.1	–	12	–	–	–	–	–
COC(=O)CSc1nnc2n(C3CCCCC3)c(=O)c3c4c(sc3n12)CCCC4	–	–	–	–	–	·	·	·	·
C=CC[C@@H](Cc1ccc(F)cc1)C(=O)OC[C@@H]1CCCN1C(=O)[C@H](CC=C)CC(=O)N(CCO)Cc1ccccc1	–	10.1	–	10.5	–	–	–	–	–
O=C(NCCN1CCC(Cc2ccccc2)CC1)C1CCCN(S(=O)(=O)c2ccc(Cl)s2)C1 (stereo not drawn)	–	–	–	–	–	·	·	·	·
COc1cc(/C=N/NC(=O)c2ccncc2)ccc1OC(C)=O	–	–	–	–	–	·	·	·	·
CN(C)c1ccc(/C=N/NC(N)=S)cc1[N+](=O)[O-]	–	10.2	–	15.8	–	28.3	15.4	–	–
CC(=O)c1ccc(NCCCN2CCC(C(O)(c3ccccc3)c3ccccc3)CC2)cc1	–	–	–	–	–	·	·	·	·
Cc1ccc(Cn2cc(CN(C(C)(C)C)S(=O)(=O)c3ccc(F)cc3Br)nn2)cc1	–	–	–	–	–	·	·	·	·
CCN(CC)S(=O)(=O)c1ccc(C(=O)OCn2nnc3ccccc3c2=O)cc1	–	10.4	16.9	–	–	–	–	–	–
CC1CCCN(c2nc(NCc3ccco3)nc(N)c2[N+](=O)[O-])C1 (stereo not drawn)	–	9.7	–	15.6	–	–	–	–	–
O=C(NCC1CCCO1)c1cnn2c1NC(c1ccccc1)CC2C(F)(F)F (stereo not drawn)	–	11.0	–	12.1	–	–	–	–	–
